# Test results published in ChEMBL document CHEMBL4513216, “Probing the Open Global Health Chemical Diversity Library for Multistage-Active Starting Points for Next-Generation Antimalarials” (ACS Infect Dis, 2020).
# About 8,600 (12%) of roughly 69,000 compounds showed an effect of 50% or more. This is one part of a sample in which strong results are shown more often than they occur.
# Test system: Plasmodium berghei
# Assay: Screen against P. berghei liver stage (PbLuc), transformed with Luciferase, at 10uM
# Format: functional, HepG2
# Conditions: tested at 10 uM
row,SMILES,INHIBITION
1,N#Cc1ccc(OC2CCN(C(=O)COCC3CCCO3)CC2)cc1 (stereo not drawn),-13.9%
2,O=C(Cc1cccs1)NCC1(O)CCSCC1,-24.5%
3,Cc1cc(N2CCN(C(=O)c3cnn(C(C)C)c3)CC2)nc(N)n1,-2.73%
4,CNC(=O)c1cc(-c2ccccc2)nc2ncnn12,49%
5,CC(C)Oc1ncc(C(=O)N2CCC(CC(N)=O)CC2)cc1Cl,16.9%
6,Cc1ccsc1CN(CCN(C)C)C(=O)c1ccccc1C#N,14.6%
7,CC(=O)N1CC2(CCCN2Cc2ccc(Cl)cc2)Cc2ccccc21 (stereo not drawn),46.6%
8,c1cnnc(N2CCCC(NCc3ccc(-n4ccnc4)cc3)C2)c1 (stereo not drawn),15.2%
9,O=C(CCc1nccs1)N1CCN(c2nccs2)CC1,-2.19%
10,O=c1[nH]c2nc(NCC3CCCO3)ncc2c(=O)n1-c1ccc(F)cc1 (stereo not drawn),88.8%
11,CCc1nc(CC(=O)NCC(Cc2ccc(F)cc2)C(N)=O)cs1 (stereo not drawn),48.2%
12,CC(C)NC1CC2(CCNCC2)c2cc(F)ccc21 (stereo not drawn),-33.1%
13,CC(=O)N1CCCCC1c1nnc2n1CCNC2 (stereo not drawn),38.3%
14,O=C(CCN1C(=O)CCC1=O)Nc1cnn(-c2ccccc2Cl)c1,28.5%
15,CCC[C@H]1CN(c2nccc(OC)n2)C[C@@H]1NS(=O)(=O)N(C)C,56.6%
16,Cc1cc(O)c(OCC(=O)/N=c2\[nH]cc(C)s2)cn1,-48.2%
17,CC1CCN(C(=O)CSCCN2CCOCC2)CC1,85.6%
18,Cc1cc(Cn2c(=O)c3c(C(F)(F)F)cc(C)nc3n2C)on1,4.81%
19,CNC(=O)[C@H]1C[C@@H]2CN(S(=O)(=O)c3ccc(OC)cc3)C[C@@H]2N1C,46.6%
20,Cc1cc(SCC(N)=O)nc(-c2ccc(F)cc2)n1,-6.18%
21,CC(Nc1ccc(F)cc1)c1nnnn1-c1ccccc1 (stereo not drawn),81.7%
22,Cc1n[nH]c2ncc(CNC3CCCN(c4ncccn4)C3)cc12 (stereo not drawn),73.5%
23,O=C(c1cc(-n2cccn2)ccn1)N1CCOc2ncccc21,30.5%
24,CSc1sc(NC(=O)Cc2c(C)nc(C)[nH]c2=O)nc1C,71.4%
25,CCSCCNc1cc(C)nc2c(C)c(C)nn12,39.9%
26,CC(C)n1ccnc1CN1CCCN(C(=O)c2cnn(C)c2)CC1,10.9165%

row,SMILES,INHIBITION
1,CNc1cc(C)nc(C2COCCN2CCc2ccc(F)cc2)n1 (stereo not drawn),19.6%
2,Cc1ccsc1CN(Cc1nc2c(cnn2C)c(=O)[nH]1)C(C)C,31.533%
3,Cc1ccc(S(=O)(=O)N2C[C@H]3C[C@H](NC(=O)c4ccn(C)n4)[C@H]3C2)cc1,38.7%
4,CNC(=O)CNC(=O)c1ccc(-c2scnc2C)nc1,-89.4%
5,COCCN1CCC(C)(c2cc(O)[nH]n2)CC1,9.05%
6,CC(=O)N1CCCC(c2ccc(Nc3nc(C)cc(C)n3)cn2)C1 (stereo not drawn),33.5%
7,O=C(c1nsc(Cl)c1Cl)N1CCc2nc3sccc3c(=O)n2CC1,-14.1%
8,CC(C)c1ccc(-c2nonc2N)cc1,-15.2%
9,COc1ccc(-c2ccc(C(=O)N3CCOCC3CC(=O)O)o2)cc1 (stereo not drawn),1.71%
10,Cc1cnn(CC2CN(CC(=O)N(C)Cc3cccs3)CCO2)c1 (stereo not drawn),35.3%
11,CCn1cc(C(=O)NCc2ccc3c(c2)OCO3)c(C)n1,3.52%
12,CS(=O)(=O)c1ccc(NC(=O)CSC(F)(F)F)cn1,39.8%
13,Cc1cc(NC(=O)NCC(CC(C)C)N2CCOCC2)n(C)n1 (stereo not drawn),-0.113%
14,Cc1cn(Cc2ccccc2)nc1N,24.8%
15,COCCN1CCC2(CC1)CN(C(=O)Cc1cccnc1)CCO2,14.9%
16,CCc1ncc(C(=O)NCCN2CCNC2=O)cn1,22.285%
17,CC(=O)N1CCc2nc(N(C)C)nc(NCCc3ccccc3)c2CC1,79.7%
18,CC1CN(C(=O)c2ccn(C)c(=O)c2)c2ccccc2NC1=O (stereo not drawn),-24%
19,CCc1nnc2n1CCN(Cc1cc(Cl)c3c(c1)OCCCO3)C2,23.6%
20,COc1nn(C)c2c1CCCN(S(=O)(=O)c1cccc(C)c1)C2,80.2%
21,c1coc(-c2nc(CNCCn3cccn3)cs2)c1,21.5%
22,Cc1cccc(COc2ccc(NC(=O)C(C)NC(N)=O)c(C)c2)c1 (stereo not drawn),61.3%
23,COc1ccc(C2CCN(CCCC#N)CC2)cc1,63.5%
24,CCc1cnc(N2CC[C@@H]3CN(C(C)=O)CCO[C@@H]3C2)nc1,45.8%
25,Cc1cc(C(F)F)nn1CC(=O)NCc1nccn1C,8.32%
26,CN(C)c1cccc(CNC(=O)Nc2cc(C#N)ccc2Cl)n1,15.8%

row,SMILES,INHIBITION
1,O=C1[C@H]2CN(C3CCOCC3)C[C@H]2CN1Cc1cccc(F)c1,1.48%
2,COCC1COCCC12CCN(S(=O)(=O)c1ccccc1)CC2 (stereo not drawn),-27.1%
3,Cc1cc(C(=O)N[C@H]2CN(CCO)C[C@@H]2C2CC2)sc1C,44%
4,Cc1ccccc1OCCN(C)C(=O)NC(C)c1nncn1C (stereo not drawn),35.9%
5,CN(Cc1cn2c(n1)CN(C(=O)C1CCOCC1)CC2)Cc1ccco1,-8.94%
6,CCCc1noc(C(C)N2CCN(Cc3nc(C)c(C)o3)CC2)n1 (stereo not drawn),-12.25%
7,O=C(CC1CC1)N1CCC2(COCc3cnc(-c4ccccc4)nc32)C1 (stereo not drawn),-21.1%
8,CC(C)c1cc(C(=O)N(C)Cc2cccc3ncccc23)n(C)n1,67.2%
9,COC[C@@H]1CN(C)C(=O)[C@@H]2CCN(Cc3ccco3)CC[C@H]12,54.1%
10,Cn1ccnc1CN1CCN2C[C@H](OCc3ccccc3)C[C@H]2C1,-25.2%
11,Cn1cc(C2CC(=O)NC23CCN(C(=O)NC2CC2)CC3)cn1 (stereo not drawn),62.9%
12,COC(=O)c1ccc(CN(C(C)C)C(C)C)o1,42.1%
13,O=C(CN1CCOCC1)N1CCC2(CCCN(C3CCOCC3)C2=O)C1 (stereo not drawn),-9.02%
14,CC(C)C(=O)N1CCCc2c(cnn2-c2ccccc2)C1,9.05%
15,O=C(CCN1CCC(c2cc3ccccc3[nH]2)CC1)N1CCOCC1,39.7%
16,Cc1ccc(C(C)NC(=O)CCc2cnn(C)c2)cc1F (stereo not drawn),33%
17,CS(=O)(=O)N1CCC2(CC1)CC(CC(=O)NC1CC1)c1ccccc12 (stereo not drawn),37%
18,O=C(c1cncs1)N1CCOCC(Cc2ccccn2)C1 (stereo not drawn),13.94%
19,CCOC(=O)CNC(=O)N1CCCC(CNC(=O)c2ccco2)C1 (stereo not drawn),3.73%
20,CC[C@@H]1N(Cc2ccc(OC)cc2)CCC[C@]12CCC(=O)N2CCOC,-5.31%
21,Cc1cnc(C)c(N2CCCC(CC3CC3)(C(=O)O)C2)n1 (stereo not drawn),57.5%
22,CC(=O)c1ccc(-n2ccc3nc(N4CCCC4)ncc3c2=O)cc1,-82.2%
23,CCC[C@H]1CN(c2cncc(C(=O)N(C)C)n2)C[C@@H]1N(C)C,33.7%
24,COc1cccc(CC2CN(C3CCN(C(C)=O)CC3)CCO2)c1 (stereo not drawn),1.81%
25,Nc1nccnc1C1CN(C(=O)c2cnc(C3CC3)nc2)CCO1 (stereo not drawn),26.8%
26,Cc1ccc(O)c(CN2CCCCC2CCN2CCOCC2)c1 (stereo not drawn),30.3%

row,SMILES,INHIBITION
1,CC(C)COC1CCN(S(=O)(=O)Cc2cccc(F)c2)CC1,20.9%
2,COC(=O)Nc1ccc(CNc2cncc(-n3cccn3)n2)cc1,3.73%
3,Cc1cc(C(=O)N[C@H]2COC[C@@H]2N2CCOCC2)c2ccc(F)cc2n1,55.4%
4,Cn1cc(CN2C[C@@H]3COC[C@]3(COc3ccc(C#N)cn3)C2)cn1,-43.2%
5,CCc1cnc(N2CC[C@H]3[C@H]2CC(=O)N3c2cccnc2)nc1,-34.7%
6,CCCN(CCC)C(=O)c1sc(C)nc1C,-3.14%
7,Cc1sc(-c2ccco2)nc1C(=O)N1CCCC1Cn1cccn1 (stereo not drawn),34.7%
8,CCOCc1cc(CNC2CCCc3c2cnn3CC)ccc1OC (stereo not drawn),33.8%
9,Cc1nc(CN2CCC(NS(C)(=O)=O)CC2)co1,34%
10,Cc1nc(CN(C)C2CCCN(Cc3noc(C4CC4)n3)C2)oc1C (stereo not drawn),40.2%
11,COCC(O)CN(C)c1cc(C(F)(F)F)nc(-c2cccnc2)n1 (stereo not drawn),85.1%
12,CCc1nc(CN2CCOC(Cn3nc(C)cc3C)C2)no1 (stereo not drawn),-0.219%
13,Cc1cccc(OCCCNC(=O)Cn2ccc(C)cc2=O)c1,-12.9%
14,CN(CC1CC1)c1ccc2ccc(C(=O)NC3CCCCC3)cn12,0.112%
15,CCN(CC(=O)NC(C)(C)C)Cc1cccc2c1OCCO2,23.3%
16,COCC(=O)N1CCC(c2nc3ccc(N4CCCC4)cn3n2)CC1,-18.2%
17,Cn1cnnc1C1CCN(C(=O)c2cc(-c3ccccc3)on2)CC1,51%
18,CC(C)NC(=O)c1nnn(-c2ccc(F)cc2)c1C1CC1,-38.2%
19,Cc1nnc(N2C[C@H](C(=O)NCc3ccco3)[C@@H]3CCO[C@@H]3C2)s1,15.4%
20,CCC(=O)Nc1ncn(Cc2cccnc2)n1,61.2%
21,CN(C)c1ccc(C(=O)N2CCCC(n3cncn3)C2)nn1 (stereo not drawn),0.411%
22,CCC[C@H]1CN(Cc2ccc3c(c2)OCCO3)C[C@@H]1NC(=O)COC,37.6%
23,CC(=O)N1CCC(N2CCC(c3nc(C)cc(C)n3)C2)CC1 (stereo not drawn),24.8%
24,c1cnn(Cc2ccc(CN3CCC4(CCNCC4)C3)cc2)c1,60.3%
25,O=C1Nc2ccccc2CN(CC2CCCC2)C12CCNC2 (stereo not drawn),-44.5%
